From PubChem BioAssay (NCATS)
Inconclusive results are not listed. Entries that show only a call come without a potency. Active and inactive are the calls of the source. Calls follow the shape of the dose curve; as a rule, active = well fitted inhibition curve with a large enough effect; inconclusive = small, poorly fitted or top-dose-only effect; inactive = flat fitted curve, though single readings scatter.

Target: Glutathione peroxidase 1 (Homo sapiens) (UniProt P07203)
Experiment: Primary qHTS Assay for Inhibitors of Recombinant Selenoprotein Glutathione Peroxidase 1 (GPX1) (AID 1845191); also: nearly all actives have a fitted effect of over 65% in size
Settings: recombinant GPX1, GR-coupled NADPH fluorescence, 15 min; series mostly up to 48.8 µM
Method in brief: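 GR-coupled assay: compounds preincubated 30 min at room temperature with GPX1, then reaction started with CHP; final 10 nM GPX1, 1 mM GSH, 0.5 mM CHP, 0.5 mM NADPH, 100 nM GR, 0.01% BSA, pH 7.5 Tris buffer. NADPH fluorescence (340/450 nm) read at 0 and 15 min.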

Sequence of Glutathione peroxidase 1 (Homo sapiens) (P07203 whole entry, looked up): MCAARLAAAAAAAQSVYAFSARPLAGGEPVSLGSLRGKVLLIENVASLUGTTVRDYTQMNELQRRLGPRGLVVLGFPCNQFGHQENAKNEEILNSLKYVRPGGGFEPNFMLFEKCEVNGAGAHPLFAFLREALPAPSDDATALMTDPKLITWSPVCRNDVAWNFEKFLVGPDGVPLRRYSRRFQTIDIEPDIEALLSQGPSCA

| SMILES | Potency |
| --- | --- |
| CC(C)(O)c1ccc2c(c1)C(O)CC1C(C)(C(=O)O)CCCC21C (centres undefined) | inactive |
| CCC(=O)N[C@@H]1Cc2ccccc2[C@H](c2ccccc2)C1 | inactive |
| CC(=O)NCCCCn1c2c(c3ccccc31)C(=O)NCC2 | inactive |
| CC(=O)OC[C@@]12[C@H](O)C[C@@H](C)[C@]3(C[C@@H](c4ccoc4)OC3=O)[C@H]1C[C@H](O)C[C@]21CO1 | inactive |
| CC(C)C1=CCC(C)(O)C(OC2OC(CO)C(O)C(O)C2O)C1 (centres undefined) | inactive |
| CC(C)C(=O)O[C@@H]1[C@@H](O)[C@@H](O[C@H]2O[C@H](CO)[C@@H](O)[C@H](O)[C@H]2O)O[C@H](CO)[C@H]1O | inactive |
| CC(C)C1(O[C@@H]2O[C@H](CO)[C@@H](O)[C@H](O)[C@H]2O)CC=C(CO)CC1 (some centres undefined) | inactive |
| O=C(COc1ccc(Cl)cc1)NC1CCC(NC(=O)COc2ccc(Cl)cc2)CC1 (centres undefined) | inactive |
| CC1(C)CC2C(O)C3=C(CC(C)(O)C2C1)C(=O)OC3O (centres undefined) | inactive |
| COc1cccc2c1CCC[C@H]2CN(C)CCc1ccc2ccoc2c1 | inactive |
| C=C(C)[C@H]1C[C@@H](O)C(=C)CC[C@@H](O)C(=C)[C@@H](O)C1 | inactive |
| CC1(C)O[C@@]2(C)CC[C@@H]1C[C@@H]2OC1OC(CO)C(O)C(O)C1O (some centres undefined) | inactive |
| O=C(/C=C/c1ccc(O)cc1)OC[C@H]1O[C@@H](OC(=O)/C=C/c2ccccc2)[C@H](O)[C@@H](O)[C@@H]1O | inactive |
| Cc1ncc([N+](=O)[O-])n1CC(O)CN1CCOCC1 (centres undefined) | inactive |
| CC(CO[C@@H]1O[C@H](COC(=O)/C=C/c2ccc(O)c(O)c2)[C@@H](O)[C@H](O)[C@H]1O)C1(O)COC(=O)C1 (some centres undefined) | inactive |
| Cc1cn2c(N)c(Cl)cc(C(=O)NCC3CCN(CC(C)C)CC3)c2n1 | inactive |
| COC(=O)C1=CO[C@@H](O[C@@H]2O[C@H](CO[C@@H]3O[C@H](COC(=O)/C=C/c4ccc(O)cc4)[C@@H](O)[C@H](O)[C@H]3O)[C@@H](O)[C@H](O)[C@H]2O)[C@@H]2C(CO)=CC[C@H]12 | inactive |
| Nc1ncnc2c1ncn2[C@H]1CCCO1 | inactive |
| CCC(C)(O)C(O)C(=O)OCc1ccc(O[C@@H]2O[C@H](CO)[C@@H](O)[C@H](O)[C@H]2O)cc1 (some centres undefined) | inactive |
| CC(=O)N1CCN(NC(=O)c2ccc(F)cc2)CC1 | inactive |

| SMILES | Potency |
| --- | --- |
| COC(=O)C1(Cc2ccc(O)cc2)OC(=O)C(OC)=C1c1ccc(O)cc1 (centres undefined) | inactive |
| C=CC1C(O[C@@H]2O[C@H](CO)[C@@H](O)[C@H](O)[C@H]2O)OC=C(C(=O)OC)C1Cc1nccc2c1[nH]c1ccccc12 (some centres undefined) | inactive |
| CC(C)(C)c1cc(CN2CCN(CC(O)c3ccc(Cl)cc3)CC2)cc(C(C)(C)C)c1O (centres undefined) | inactive |
| CC1(C)C(=O)N2c3ccccc3[C@]3(CC(n4cnc5ccccc5c4=O)C(=O)O3)[C@H]2N1O (some centres undefined) | inactive |
| CC[C@H](C)/C=C(C)/C=C/C(=O)Cc1cc(O)c(C)c(O)c1C=O | inactive |
| CC(=O)c1c(O)cc2c(c1C)C(=O)CC(O)C2 (centres undefined) | inactive |
| C[C@H](NCc1ccc(OCc2ccccc2F)cc1)C(N)=O | inactive |
| COc1cc(/C=C/c2cc(O)cc(O[C@@H]3O[C@H](CO)[C@@H](O)[C@H](O)[C@H]3O)c2)ccc1O | inactive |
| CC1(C)CC[C@]2(C(=O)O)CC[C@]3(C)C(=CCC4[C@@]5(C)C[C@H](O)[C@H](O[C@@H]6OC[C@H](O)[C@H](O)[C@H]6O)[C@@](C)(CO)C5CC[C@]43C)[C@@H]2C1 (some centres undefined) | inactive |
| COc1cc([C@H]2OC[C@]3(OC(C)=O)[C@@H](c4ccc(O[C@@H]5O[C@H](CO)[C@@H](O)[C@H](O)[C@H]5O)c(OC)c4)OC[C@H]23)ccc1O | inactive |
| CC1(C)CCC(C)(C)c2cc3c(cc21)Sc1ccccc1N=C3c1ccc(C(=O)O)cc1 | inactive |
| O=C(O)[C@H]1CCCC[C@H]1C(=O)N1CCc2ccccc2[C@H]1CN1C(=O)c2ccccc2C1=O | inactive |
| C=C1[C@H]2CC[C@]3(O)[C@@](CC[C@@H]4[C@](C)(C(=O)O)CCC[C@]43C)(C2)[C@H]1OC(=O)/C(C)=C\C | inactive |
| C[C@H]1[C@H](C)CC[C@]2(C(=O)O)CC[C@]3(C(=O)O)C(=CCC4[C@@]5(C)CC[C@H](O[C@@H]6O[C@H](C)[C@@H](O)[C@H](O)[C@H]6O)C(C)(C)C5CC[C@]43C)[C@H]12 (some centres undefined) | inactive |
| O=C(c1ccccn1)c1cnn2c(-c3ccncc3)ccnc12 | inactive |
| COc1c(C)c2c(c(O)c1C/C=C(\C)CC/C=C(\C)CCC(=O)O)C(=O)OC2 | inactive |
| C=C1CC2(C(=O)O)CC1CCC2C1(C)CCCC2(C)C(=O)OC(O)C21 (centres undefined) | inactive |
| CC(C)=CC/C=C(/C)[C@H]1CC[C@]2(C)[C@@H]1[C@H](O)CC1[C@@]3(C)CC[C@H](O)C(C)(C)[C@@H]3[C@@H](O[C@@H]3O[C@H](CO)[C@@H](O)[C@H](O)[C@H]3O[C@@H]3O[C@@H](C)[C@H](O)[C@@H](O)[C@H]3O)C[C@]12C (some centres undefined) | inactive |
| O=C1NC(Cc2ccc(O)cc2)C(=O)N2CCCC12 (centres undefined) | inactive |
